UCHL1 block: blocks human UCHL1 ubiquitin-rhodamine cleavage; 47,000 tested, 0.2% active; purified UCHL1, Ub-rhodamine cleavage fluorescence; inhibition, % at 20 µM
USP10 inh: inhibitors of human USP10 deubiquitinase | purified USP10, Ub-rhodamine fluorescence, 60 min | inhibition, % at 20 µM | 47,000 tested, 1.1% active | Q14694
USP8 block: inhibitors of human USP8 deubiquitinase; AID 1645853; P40818; inhibition, % at 20 µM; purified USP8, Ub-rhodamine cleavage fluorescence, 30 min; 47,000 tested, 4.2% active
OTUD3 inh: human OTUD3 deubiquitinase inhibition. inhibition, % at 25 µM. purified OTUD3, Ub-rhodamine fluorescence, 2 h. 47,000 tested, 0.7% active
USP7 block: inhibitors of human USP7 deubiquitinase; 47,000 tested, 0.3% active; purified USP7, Ub-rhodamine cleavage fluorescence; Q93009; inhibition, % at 20 µM
USP17 block: blocks human USP17 ubiquitin-rhodamine cleavage | inhibition, % at 50 µM | AID 1645855 | purified USP17, Ub-rhodamine cleavage fluorescence, 3 h | 47,000 tested, 6.5% active | A8MUK1
* hit, by the source's call; . = no result given. Shown are actives, neighbours in structure and some others; about 9.2% of the full set was active somewhere. Cut-off read from the data, not from the text of the source: active = inhibition above about 30%; inactive = the rest.

SMILES | UCHL1 block | USP10 inh | USP8 block | OTUD3 inh | USP7 block | USP17 block
CC(=O)c1oc2nc3c(c(-c4ccc(Cl)cc4)c2c1N)CCc1ccccc1-3 | 18 | -5 | 65* | 37* | -110 | 38*
CC(=O)c1ccc(NC(=O)C[n+]2cc(-c3ccc(Cl)cc3)n3c2CCC3)cc1 | -3 | -4 | -84 | 21 | 1 | 67*
COc1cccc(N2C(=O)c3cccnc3C2Nc2ccc(C)cc2)c1 (configuration not stated) | -4 | -4 | -16 | -22 | -10 | -17
Cc1cccc(C)c1NC(=O)C1(NC(=O)c2ccc(Br)cc2)CCCCC1 | 0 | 8 | 43* | 16 | 10 | 35*
CCOC(=O)c1noc2nc(C)n(Cc3nc(-c4cccs4)oc3C)c(=O)c12 | 1 | -3 | -1 | 1 | -1 | -5
CCc1nnc(NC(=O)Cn2ncc3ccccc32)s1 | 4 | 3 | 5 | 18 | 7 | 0
CSc1nc(C)c2c(n1)N(c1ccc(C(C)C)cc1)CC2 | 3 | -1 | 0 | 7 | . | 41*
O=C(NCc1ccc(-c2nc3ncccc3o2)cc1)c1ccccc1 | 4 | 9 | 32* | 9 | 8 | 14
CCc1nc(SCC(=O)c2ccc(Br)cc2)c2oc3ccccc3c2n1 | 1 | -1 | 2 | -9 | 3 | 2
COc1ccc(C2c3c(C)nn(-c4ccccc4)c3N=C3C(=O)Nc4ccccc4N32)cc1 (configuration not stated) | 2 | -7 | -4 | -8 | 3 | -15
O=C(NCCN1CCc2ccccc2C1)Nc1ccc(C(F)(F)F)cc1 | 6 | 3 | 6 | -3 | -9 | -5
Cc1nnc(NC(=O)C2CCN(S(=O)(=O)c3ccc4c(c3)CCC4)CC2)o1 | 2 | 1 | -92 | 8 | 2 | -16
Cc1c2oc3c(C)ccc(C(=O)NC4C(=O)N[C@@H](C(C)C)C(=O)N5CCCC5C(=O)N(C)CC(=O)N(C)C(C(C)C)C(=O)OC4C)c3nc-2c(C(=O)NC2C(=O)N[C@H](C(C)C)C(=O)N3CCCC3C(=O)N(C)CC(=O)N(C)C(C(C)C)C(=O)OC2C)c(N)c1=O (some centres not stated) | 2 | -2 | 17 | -24 | -15 | 62*
O=C(CNC1Cc2ccccc2C1)Nc1ccccc1N1CCOCC1 | 3 | 2 | 46* | 2 | 1 | 13
O=C(Nc1cccc(-c2noc(C3CC3)n2)c1)C1CC(=O)N(c2ccccc2)C1 (configuration not stated) | -1 | 5 | 36* | -6 | -4 | 40*
CCCn1cnc2nc(CSc3ccccc3NC(=O)C(C)C)cc(=O)n21 | -6 | -1 | -23 | -4 | -1 | -4
O=C(NC1CCCCCC1)c1cccc(S(=O)(=O)Nc2cc(C(F)(F)F)ccc2Cl)c1 | 6 | 53* | 26 | 6 | 2 | 33*
COc1ccc(S(=O)(=O)c2ccc(NC(=O)c3cccc(Cl)c3)cc2C#N)cc1 | 4 | 8 | 0 | -3 | 7 | 33*
O=C(C1CC1)N1C[C@@H]2C[C@]2(c2ccccc2)C(=O)c2ccccc21 | -1 | 2 | -280 | 0 | -3 | 0
Cc1ccc(-c2onc3ccc(C(=O)N4CCN(c5ccccc5)CC4)cc23)cc1 | 3 | 5 | -6 | -7 | 6 | -23
CNC(=O)c1cnn2c(C3CCCN(C(=O)C(C)(C)C)C3)ccnc12 (configuration not stated) | 3 | 6 | 17 | 14 | 11 | 6
CCOC(=O)N1CCC(NC(=O)c2cn(-c3ccc(C)cc3)nn2)CC1 | 0 | 0 | 2 | 0 | 6 | 60*
CN(Cc1ccccc1)C(=O)Cn1c(=O)[nH]c2c(-c3ccccc3)c[nH]c2c1=O | -9 | -8 | 46* | -20 | 1 | -49
CCN[C@H]1C[C@@H](c2ccccc2)OC2(CCN(Cc3cn(C)nc3C)CC2)C1 | 1 | -1 | -13 | 13 | 4 | 31*
COc1ccc(-n2ccn3c(CCC(=O)Nc4cccc(C)c4)nnc3c2=O)cc1 | 4 | 26 | 36* | 5 | 2 | -5
Cc1cc(=O)n(C)c2c(O)c3c(cc12)c(C)cc(=O)n3C | 30* | 25 | 50* | 57* | -105 | 77*
CCCN1CN=C(Nc2nc(C)c3cc(OC)ccc3n2)NC1 | 0 | -4 | 9 | 14 | 5 | 12
CNc1nc(C2CCN(C)CC2)nc2c1CCN(C(=O)c1c(C(C)C)noc1C)C2 | 1 | 0 | 22 | 8 | 4 | 13

High-throughput results deposited in PubChem BioAssay by Buhrlage Lab, Dana-Farber Cancer Institute and Novartis Institutes for BioMedical Research (Cambridge, Mass).
